Results filed as inconclusive are left out. The source made the active and inactive calls. Calls come from the whole dose curve; as a rule, active = well fitted curve in the direction sought with a large enough effect; inconclusive = small, poorly fitted or top-dose-only effect, or another doubt; inactive = no such curve, though single readings can be large; an effect the other way counts as inactive or inconclusive.
Experiments:
[1] = test system: Zika virus NS2B-NS3 protease; test: Primary screen GU AMC qHTS for Zika virus inhibitors (AID 1347154);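 note: 0% = no-inhibitor control and -100% = no-enzyme control; nearly all actives have a fitted effect of over 70% in size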
Procedure, shortened: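 Fluorogenic AMC-substrate cleavage by noncovalent NS2B-NS3 protease complex (25 nM, pH 8.0 Tris buffer with Tween 20) followed for 15 minutes at room temperature (~20% conversion). Percent inhibition from ex340/em450 signal change, fitted by 4-parameter Hill equation.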

[2] = Counterscreen qHTS for small molecule stabilizers of the endoplasmic reticulum resident proteome: GLuc-NoTag assay (AID 1508627);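 note: SH-SY5Y cells given compound then 100 nM thapsigargin to empty ER calcium; series mostly up to about 76 µM; 0% = thapsigargin alone and -100% = DMSO vehicle control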
Procedure, shortened: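 Counterscreen line: SH-SY5Y-GLuc-NoTag cells, treated with compound 19 hr before a 4 hr, 100 nM thapsigargin calcium depletion. Secreted Gaussia luciferase in the medium was measured by luminescence after coelenterazine was added (0.07x final), with cells unlysed.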

[3] = Cell Viability qHTS for small molecule stabilizers of the endoplasmic reticulum resident proteome (AID 1508629); settings: cell viability counter-screen, 100 nM thapsigargin for final 4 h;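 note: human SH-SY5Y neuroblastoma cells carrying the GLuc-SERCaMP reporter; compound exposure about 46 h in total before the viability read; % is set by controls: 0 for no effect and ±100 for the full control effect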

CN(C)C1CCc2[nH]c3ccc(NC(=O)c4ccc(F)cc4)cc3c2C1 (stereo not drawn)
inactive: Potency [1] | Potency [2] | max response [3] -26.6%
